Results filed as inconclusive are left out. Some structures have more than one record in an assay (separate samples or runs), and their calls can disagree. Active and inactive are the calls of the source. The call rests on the fitted dose curve; in most records, active means well fitted curve in the direction sought with a large enough effect; inconclusive means small, poorly fitted or top-dose-only effect, or another doubt; inactive means no such curve, though single readings can be large; an effect the other way counts as inactive or inconclusive.

The nature of test [1]: Quantitative highthroughput screen to assess conditional lethalithy of NOMO1 cells grown in RPMI1640 with untreated serum (RPMI+s) (AID 1963876). Further: nearly all actives have a fitted effect of over 35% in size. Further: potency means the concentration at half of the fitted maximal effect.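 On viability: 100% = DMSO wells and 0% = empty wells without cells.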 In short, it runs like this: (§1)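 Each medium arm—HPLM with 10% dialyzed FBS, or RPMI1640 with 5 mM glucose and 10% untreated or dialyzed FBS—was screened against an 11-point, 3-fold compound titration for 48 h at 37 °C, with CellTiter-Glo luminescence as endpoint.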

Test [2] in a line: Quantitative highthroughput screen to assess conditional lethalithy of NOMO1 cells grown in RPMI1640 with dialyzed fetal bovine serum (RPMI+ds) (AID 1963877). Further: nearly all actives have a fitted effect of over 30% in size. Further: potency means the concentration at half of the fitted maximal effect.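 On viability: series mostly up to about 46 µM; 100% = DMSO control wells and 0% = empty wells.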 In short, it runs like this: as §1
Test [3] is described as follows: Quantitative highthroughput screen to assess conditional lethalithy of NOMO1 cells grown in Human Plasma-Like Medium with dialyzed fetal bovine serum (HPLM+ds) (AID 1963878). Further: nearly all actives have a fitted effect of over 35% in size. Further: potency means the concentration at half of the fitted maximal effect.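 On viability: 100% = DMSO wells and 0% = empty wells on each plate.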 Put shortly: as §1
A short description of test [4]: Quantitative highthroughput screen to assess conditional lethalithy of P12 Ichikawa cells grown in RPMI1640 with untreated serum (RPMI+s) (AID 1963881). Further: nearly all actives have a fitted effect of over 35% in size. Further: potency means the concentration at half of the fitted maximal effect.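 On viability: series mostly up to about 46 µM; 100% = DMSO wells and 0% = empty wells without cells.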 Conditions: Potency: viability. In short, it runs like this:
as §1

Test [5] in a line: Quantitative highthroughput screen to assess conditional lethalithy of P12 Ichikawa cells grown in Human Plasma-Like Medium with dialyzed fetal bovine serum (HPLM+ds) (AID 1963879). Further: series mostly up to about 46 µM; nearly all actives have a fitted effect of over 35% in size. Conditions: Potency: viability. Put shortly: as §1
Test [6] in a line: Quantitative highthroughput screen to assess conditional lethalithy of SEM cells grown in RPMI1640 with unreated serum (RPMI+s) (AID 1963883). Further: nearly all actives have a fitted effect of over 35% in size. Further: potency means the concentration at half of the fitted maximal effect.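 On viability: 100% = DMSO wells and 0% = empty wells without cells.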 In short, it runs like this: as §1
Test [7] can be described thus: Quantitative highthroughput screen to assess conditional lethalithy of SEM cells grown in RPMI1640 with dialyzed fetal bovine serum (RPMI+ds) (AID 1963884). Further: nearly all actives have a fitted effect of over 35% in size. Further: potency means the concentration at half of the fitted maximal effect.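 On viability: series mostly up to about 46 µM; 100% = DMSO control wells and 0% = empty wells without cells.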 Put shortly:
as §1

Test [8] is described as follows: Cellular viability qHTS for adrenocortical cancer (ACC) cell line SW-13 (AID 1963989).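 Further: cells grown in serum-free medium with ITS supplement; on the % scale 0 is the no-effect control and ±100 the full control effect; nearly all actives have a fitted effect of over 65% in size.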 Conditions: SW-13 ACC cells viability, CellTiter-Glo, 48 h; activity (max response): stronger effect = lower value. Put shortly: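 Luminescent ATP read-out (CellTiter-Glo, 20 min at room temperature) measured metabolically competent SW-13 cells after 48 h compound treatment. Final concentrations spanned up to 46 uM; bortezomib served as positive control.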
(Quantitative high-throughput screening tests each substance at several concentrations.)

A short description of test [9]: Cellular viability qHTS for adrenocortical cancer (ACC) cell line NCI-H295R (AID 1963990). Further: nearly all actives have a fitted effect of over 60% in size. Further: potency means the concentration at half of the fitted maximal effect. Put shortly:
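IC50 and maximal efficacy derive from four-parameter logistic modelling of titration curves, with reads scaled between DMSO-only wells (0%) and doxorubicin hydrochloride (100% inhibition). Compounds spanned up to 46 uM over 48 h.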

A short description of test [10]: Quantitative highthroughput screen to assess conditional lethalithy of SEM cells grown in Human Plasma-Like Medium with dialyzed fetal bovine serum (HPLM+ds) (AID 1963882). Further: nearly all actives have a fitted effect of over 35% in size. Further: potency means the concentration at half of the fitted maximal effect. On viability: series mostly up to about 46 µM. In short, it runs like this:
as §1

Test [11] is described as follows: Quantitative highthroughput screen to assess conditional lethalithy of P12 Ichikawa cells grown in RPMI1640 with dialyzed fetal bovine serum (RPMI+ds) (AID 1963880). Further: nearly all actives have a fitted effect of over 35% in size. Further: potency means the concentration at half of the fitted maximal effect.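 On viability: 100% = DMSO wells and 0% = empty wells on each plate.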 Conditions: Potency: P12-Ichikawa viability. In short, it runs like this: as §1

Consider `O=c1c2ccccc2nc2n1CCc1c-2[nH]c2ccccc12`, for which the Potency result in test [1], in test [2] and in [3] was “inactive” throughout. Besides, in [4], the Potency is 13.2 µM (active).

For `CCCCCCOC(=O)N=C(N)c1ccc(NCc2nc3cc(C(=O)N(CCC(=O)OCC)c4ccccn4)ccc3n2C)cc1`, the Potency was 26.4 µM (active) in test [1], 26.4 µM (active) in [2] and 20.9 µM (active) in [3]. For the same compound, the Potency entry in test [5], in test [6] and in test [7] was “inactive” throughout.

As for `CCN(CC)CCOc1ccc(Cc2ccccc2)cc1`, the Potency was 10.5 µM (active) in test [1]; 7.43 µM (active) in test [3]; 4.18 µM (active) in test [6]; 8.33 µM (active) in [7]; 18.4 µM (active) and inactive in test [9]. For the same compound, the Potency entry in test [2] and in test [4] was “inactive” throughout. The activity (max response) in test [8] was -24% (inactive).

Consider `Nc1ncn([C@@H]2O[C@H](CO)[C@@H](O)[C@@H]2O)c(=O)n1`, for which the Potency in [1] was 16.6 µM (active); in [2] it was 7.43 µM (active); in [3] it was 16.6 µM (active); in [10] it was 9.35 µM (active); in [6], 10.5 µM (active).

Take `CC[C@H]1OC(=O)[C@H](C)[C@@H](O[C@H]2C[C@@](C)(OC)[C@@H](O)[C@H](C)O2)[C@H](C)[C@@H](O[C@@H]2O[C@H](C)C[C@H](N(C)C)[C@@H]2O)[C@](C)(OC)C[C@@H](C)C(=O)[C@H](C)[C@@H](O)[C@]1(C)O`: the Potency entry in [1], in test [2], in [3], in [5], in test [10] and in [6] was “inactive” in each case. In [7], the Potency entry was “inactive”.

Turning to `CC(Cc1ccc(O)c(O)c1)(NN)C(=O)O` (stereo not given), the Potency result in test [1], in [2], in test [3], in test [5], in test [10] and in [9] was “inactive” throughout. For the same compound, the activity (max response) in [8] was 0.463% (inactive).

Consider `CNC(=O)[C@H](CC1=CN=C2C=CCC=C12)NC(=O)[C@@H](CC(=O)NO)CC(C)C`, for which the results for the Potency in [1], in test [2] and in test [3] were 8.33 µM (active), 8.33 µM (active) and 5.9 µM (active), respectively. The Potency result in test [10], in test [6] and in test [7] was “inactive” throughout.

For `Cc1ccc(-c2cc(C(F)(F)F)nn2-c2ccc(S(N)(=O)=O)cc2)cc1`, the Potency result in test [1], in test [2], in test [3], in [4], in [10] and in [6] was “inactive” each time. Moreover, the Potency result in test [7] and in [9] was “inactive” in each case.

With `C=CC1=C(C(=O)O)N2C(=O)[C@@H](NC(=O)C(=NO)c3csc(N)n3)[C@H]2SC1`, the Potency result in [1], in [2], in [3], in test [11], in test [4] and in test [10] was “inactive” throughout. The Potency result in [6] and in test [7] was “inactive” in each case.

As to `CC(C)(C)NC(=O)[C@H]1CN(Cc2cccnc2)CCN1C[C@@H](O)C[C@@H](Cc1ccccc1)C(=O)N[C@H]1c2ccccc2C[C@H]1O`, the Potency entry in test [1], in [2], in [3] and in [10] was “inactive” throughout.

On to `C[C@@]12C(=O)OC(=O)[C@@]1(C)C1CCC2O1`, for which the Potency in [1] was 8.33 µM (active); in test [2], 7.43 µM (active); in test [3], 6.62 µM (active); in test [11], 9.35 µM (active); in test [4], 9.35 µM (active); in test [10] it was 8.33 µM (active). In addition, the Potency in test [6] is 6.62 µM (active); in test [7], 5.26 µM (active).

For `N#CC(=Cc1ccc(O)c(O)c1)C(=O)NCc1ccccc1`, the Potency result in test [1] and in test [2] was “inactive” throughout. For the same compound, the Potency in [6] is 20.9 µM (active).

In the case of `CC1(C)[C@H]2CC[C@]3(C)[C@@H](C(=O)C=C4[C@@H]5C[C@@](C)(C(=O)O)CC[C@]5(C)CC[C@]43C)[C@@]2(C)CC[C@@H]1O`, the Potency entry in test [1], in test [2], in test [11], in test [4], in test [10] and in test [6] was “inactive” each time. Besides, the Potency result in test [7] is “inactive”.

Consider `O=c1[nH]c(=O)n([C@H]2C[C@@H](O)[C@@H](CO)O2)cc1C=CBr`, for which the Potency result in test [1], in test [2], in [11], in test [4], in [6] and in [7] was “inactive” each time.

`O=C(O)c1ccc(O)c2ncc(N3CCOCC3)cc12`: the Potency entry in test [1], in test [2] and in test [9] was “inactive” throughout. Moreover, the Potency in [7] was 18.7 µM (active). Also, in test [8], the activity (max response) is -5.09% (inactive).

Turning to `C=CCNC1=C2C[C@@H](C)C[C@H](OC)[C@@H](O)[C@@H](C)C=C(C)[C@H](OC(N)=O)[C@@H](OC)C=CC=C(C)C(=O)NC(=CC1=O)C2=O`, the Potency in [1] is 5.26 µM (active); in test [2] it was 5.9 µM (active); in test [10], 0.526 µM (active); in test [6] it was 0.332 µM (active); in test [7], 0.332 µM (active).

`Cc1cccc(C=NNc2cc(N3CCOCC3)nc(OCCc3ccccn3)n2)c1`: the values for the Potency in test [1], in [2] and in test [7] were 2.09 µM (active), 1.05 µM (active) and 14.8 µM (active), respectively.

Regarding `COc1ccc(-c2oc3c(CC=C(C)C)c(OC4O[C@H](CO)[C@@H](O)[C@H](O)[C@@H]4O)cc(O)c3c(=O)c2OC2O[C@@H](C)[C@H](O)[C@@H](O)[C@@H]2O)cc1` (stereo not given in full), the Potency entry in test [1], in test [2] and in test [11] was “inactive” throughout. Further, the Potency is 18.7 µM (active) in test [10], 13.2 µM (active) in [6] and 18.7 µM (active) in [7].

Take `CCC(=O)O[C@]1(C(=O)CO)CC[C@H]2[C@@H]3CCC4=CC(=O)CC[C@]4(C)[C@@H]3CC[C@@]21C`: the Potency entry in [1] is “inactive”. Moreover, the Potency in [2] is 10.5 µM (active); in [6], 0.743 µM (active); in [7], 1.18 µM (active).

Regarding `COc1ccc(C=Cc2cc(OC)c(OC)c(OC)c2)cc1O`, the Potency result in test [1], in test [2], in test [6] and in [7] was “inactive” in each case.

Take `COc1ccc2cc1Oc1ccc(cc1)C[C@H]1c3cc(c(OC)cc3CCN1C)Oc1c(OC)c(OC)cc3c1[C@H](C2)N(C)CC3`: the Potency entry in test [1], in test [2] and in [10] was “inactive” throughout.

Regarding `CC=CCC=CCCC(=O)[C@H]1O[C@@H]1C(N)=O`, the Potency entry in test [1], in [2], in test [11] and in test [4] was “inactive” in each case.

Consider `CC(=O)N1CCN(c2ccc(OCc3nn(C)c(C)c3-c3cccc4c(CCCOc5cc(C)c(Cl)c(C)c5)c(C(=O)O)n(Cc5cccnc5)c34)cc2)CC1`, for which the Potency entry in test [1] and in [2] was “inactive” throughout. The values for the Potency in test [6] and in test [7] were 18.7 µM (active) and 20.9 µM (active), respectively.

Source of the values: PubChem BioAssay (NCATS).
